Experimental data reported in PubChem BioAssay AID1347048 (National Center for Advancing Translational Sciences (NCATS), 2019).
In all, about 76,000 compounds went through this assay and about 1,200 (1.6%) were called active. About 4% were inconclusive and are not listed. The call rests on the fitted dose curve. This excerpt belongs to a sample that is enriched for actives.

target: Atrial natriuretic peptide receptor 1 (Homo sapiens) (UniProt P16066); assay: Natriuretic polypeptide receptor (hNpr1) antagonism - Primary qHTS; details: HEK293 hNpr1 GloSensor cGMP, ANP-stimulated luminescence; series mostly up to 46.3 µM; activity change, negative = inhibition: at the top concentration; further: nearly all actives have a fitted effect of over 60% in size
How it was run: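 Compound pre-incubated 30 min at room temperature on GloSensor-loaded HEK293 cells stably carrying hNpr1 and the pGS-40F cGMP biosensor. Stimulation uses hNppA at 0.1 nM final; luminescence is taken at baseline and 20 min post-agonist.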
On the % scale 0 is the no-effect control and ±100 the full control effect; potency means the concentration at half of the fitted maximal effect.

Sequence of Atrial natriuretic peptide receptor 1 (Homo sapiens) (P16066 whole entry, looked up): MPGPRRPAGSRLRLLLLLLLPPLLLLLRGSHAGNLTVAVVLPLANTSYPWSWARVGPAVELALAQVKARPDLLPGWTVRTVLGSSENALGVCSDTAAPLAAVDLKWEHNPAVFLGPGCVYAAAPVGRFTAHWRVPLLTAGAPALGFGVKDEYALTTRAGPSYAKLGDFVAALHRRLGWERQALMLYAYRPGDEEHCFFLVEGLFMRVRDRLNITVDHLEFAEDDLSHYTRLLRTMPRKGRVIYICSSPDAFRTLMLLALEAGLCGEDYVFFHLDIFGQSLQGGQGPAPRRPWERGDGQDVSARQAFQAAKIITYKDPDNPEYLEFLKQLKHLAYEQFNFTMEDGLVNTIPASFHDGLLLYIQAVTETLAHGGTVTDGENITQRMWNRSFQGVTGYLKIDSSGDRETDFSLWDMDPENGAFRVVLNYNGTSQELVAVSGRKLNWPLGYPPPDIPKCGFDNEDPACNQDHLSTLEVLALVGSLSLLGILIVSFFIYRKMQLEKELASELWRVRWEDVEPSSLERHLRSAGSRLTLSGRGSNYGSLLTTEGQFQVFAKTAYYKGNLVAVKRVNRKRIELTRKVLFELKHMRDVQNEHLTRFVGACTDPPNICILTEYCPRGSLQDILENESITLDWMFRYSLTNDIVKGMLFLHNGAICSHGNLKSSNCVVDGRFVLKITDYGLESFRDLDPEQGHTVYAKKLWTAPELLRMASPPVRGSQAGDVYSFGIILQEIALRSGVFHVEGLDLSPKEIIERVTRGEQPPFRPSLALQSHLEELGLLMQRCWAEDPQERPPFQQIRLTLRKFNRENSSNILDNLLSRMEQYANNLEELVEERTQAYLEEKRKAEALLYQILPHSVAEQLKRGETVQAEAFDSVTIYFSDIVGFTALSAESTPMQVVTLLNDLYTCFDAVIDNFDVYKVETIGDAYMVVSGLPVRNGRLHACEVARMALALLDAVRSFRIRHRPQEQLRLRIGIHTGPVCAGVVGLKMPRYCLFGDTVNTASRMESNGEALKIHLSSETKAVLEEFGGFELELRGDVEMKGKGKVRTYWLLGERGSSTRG

Activity change, negative = inhibition, inactive:
CC(C)c1noc(-c2cn(C3CCN(C(=O)COc4ccccc4)C3)nn2)n1 (stereo not given) 0%
COc1ccccc1-c1onc(C)c1C(=O)NCCC(c1ccccc1)c1ccccc1 -9.75%
COCC1CN(C2CCC2)CC12CCN(C(=O)CCc1ccccc1)CC2 (stereo not given) -29.6%
O=c1n(CC2CC2)nc2n1CCC(NS(=O)(=O)c1cccc(F)c1)CC2 (stereo not given) -1.4%
COc1ccc(NC(=O)c2ccc3c(c2)N(C(=O)c2ccc(F)cc2)CC3)c(C)c1 -7.13%
CN(C)c1cccc(-c2cnc(Nc3cnccn3)c3c2CCO3)c1 -2.41% [at 70.6 µM]
CC(C)(O)CCc1ccc(C(=O)NCc2nc(-c3ncccn3)no2)cc1 -1.7%
COc1ccc(CC(=O)N2CCC[C@H]2c2nc(-c3ccccc3)no2)cc1 -9.28%
CC(C)(C)CC(=O)N1CC[C@H](NC(=O)Nc2ccc(F)cc2F)[C@H]1C(=O)N[C@H](Cc1ccccc1)C(N)=O 7.93%
COCCN1CC(CO)C2(CCN(Cc3ccc(F)c(Cl)c3)CC2)C1 (stereo not given) -21.1%
Cc1ncsc1C(=O)N1CCc2c(n(Cc3ccccc3)n(-c3ccccc3)c2=O)C1 1.6% [at 70.6 µM]
COc1ccc(CN2C(=O)COC[C@H]2C(=O)Nc2ccc(C(C)C)cc2)c(OC)c1 -2.17%
Cc1ccc(C2=NC3(CCN(C(=O)c4ccc(C#N)cc4)CC3)ON2)cc1 -0.929%
COc1ccc2nc([C@H]3CCN(Cc4ccc(NC(C)=O)cc4)C3)[nH]c2c1 -1.71% [at 70.6 µM]
CN(C)c1ccc(C(=O)N2CCN(C(=O)c3nnn4c3COC(c3ccc(Cl)cc3)C4)CC2)cc1 (stereo not given) -13%
O=C(Nc1ccccc1)N1CCCCC1c1noc(COc2ccc(F)cc2)n1 (stereo not given) -18.6%
COc1cccc(CN2CCc3c(cc(C(=O)NCCN4CCCCC4)n3C)C2)c1 -0.0053%
COc1ccc(-c2cc(N3CCN(C(=O)c4ccncc4)CC3)n[nH]2)cc1 -0.727%
COc1cccc(CN2Cc3nc(-c4cc(F)cc(F)c4)ccc3OCC2=O)c1 -10% [at 70.6 µM]
COCCCNC(=O)c1ccc2c(c1)n(Cc1cccc(OC)c1)c(=O)c1ccnn12 -5.71%
CCOc1cccc(-c2nnc(CCC(=O)NCCC(C)C)c(=O)[nH]2)c1 -3.78%
OCC1(CN2CCCC2)CCN(Cc2cccc(Cn3cccn3)c2)CC1 -1.59%
CCCNc1cc(N2CCC(CCC(=O)NCc3ccc(Cl)cc3)CC2)ncn1 -14.9%
O=C(NC1CCCC1)N1CCCC(c2noc(COc3ccccc3)n2)C1 (stereo not given) -21.1%
O=C(c1ccc(-c2ccc(N3CCCCC3)nc2)cc1)N1CCOCC1 -16.1%
O=C(c1ccncc1)N1CCC(Oc2ccccc2)C1 (stereo not given) 0%
COc1ccc(CNC(=O)c2cc3c(s2)CN(C2CC2)C3)cc1OC -7.63%
COc1ccc(C(=O)N2CCC3(CC2)NC(=O)N(c2ccc(F)cc2)N3)cc1OC 0%
CC(C)CN[C@H]1[C@H](O)[C@H](O)C[C@@H]1c1ccc(N2CCOCC2)nc1 -1.51% [at 70.6 µM]
O=C(c1ccc2c(c1)OCO2)N1CCC2(CC1)CN(c1ccncn1)CC2CO (stereo not given) 2.18%
COc1ccc(C(=O)N2CCC(Cc3nc(-c4cnccn4)no3)CC2)cc1 -4.05%
O=C(COc1ccc(F)cc1)NC1CCN(c2cn[nH]c(=O)c2)CC1 0.664%
O=C(Nc1ccc(Oc2ccccc2)cc1)O[C@@H]1CO[C@H]2[C@@H]1OC[C@@H]2NCC1CC1 -1.22% [at 70.6 µM]
CCCn1cnc2c1CN(S(=O)(=O)Cc1ccccc1)[C@H](C(=O)OC)C2 -0.221% [at 70.6 µM]
Cc1ccccc1-n1nc(CC(N)=O)nc1-c1ccc(Cn2cnnn2)cc1 2.3%
O=c1[nH]c(C2CCN(Cc3ccccc3)CC2)nc2ccc(F)cc12 1.49% [at 70.6 µM]
Cc1cc(C)c(CNC(=O)c2nc(-c3cccc(CO)c3)cc3c2ccn3C)c(=O)[nH]1 5.49% [at 70.6 µM]

Potency, active:
COc1ccc(C2Cn3nnc(C(=O)N4CCN(C(=O)c5cccc(Cl)c5)CC4)c3CO2)cc1 (stereo not given) 7.08 µM
C1CCC(COCCc2noc(C3CNC3)n2)C1 12.6 µM
O=C1NCN(Cc2ccc(Cl)cc2)C12CCN(Cc1ccccc1)CC2 11.2 µM
Cc1ccc(C(=O)N2CCN(c3cc(-c4ccc(Cl)cc4)[nH]n3)CC2)c(C)c1 6.31 µM
O=C(c1cccc(F)c1)N1CCOC[C@H](Oc2ccc(C(F)(F)F)cc2)C1 28.2 µM
O=C(NCc1nnc2cc(-c3nc(C4CC4)no3)ccn12)c1ccc(F)cc1Cl 7.08 µM
COc1ccc(OCC2(C)COc3ccc(C(=O)Nc4cccnc4)cc3N2)cc1 (stereo not given) 25.1 µM
Cc1ccc(OCc2nc(C3CCN(C(=O)CCc4nc5ccc(Cl)cc5[nH]4)CC3)no2)cc1 11.2 µM
